Reference: PubChem BioAssay (NCI)
Compounds without any hit were thinned out: in the full panel of roughly 79,000, 15% have a hit. Activity calls are given as the source filed them. Rule as the data show it: active = growth inhibition above about 70%; inactive = the rest.

Experiments:
[1] = NCI Yeast Anticancer Drug Screen. Data for the rad50 strain (AID 155);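 also: 0% = growth of vehicle-only cultures of the same strain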; settings: S. cerevisiae rad50 strain growth inhibition; at 50.0 µM; hits give high values
How it was run: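 Inhibition values express reduced yeast growth in compound-treated cultures relative to vehicle-treated controls.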

[2] = NCI Yeast Anticancer Drug Screen. Data for the mec2-1 strain (AID 157); settings: S. cerevisiae mec2-1 strain, at 50.0 µM, hits give high values
How it was run: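 Compounds were applied to mec2-1 yeast cells. Their growth was then compared with that of vehicle-treated cultures to give growth inhibition.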

[3] = NCI Yeast Anticancer Drug Screen. Data for the sgs1 mgt1 strain (AID 161);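 also: 0% = growth of cultures given vehicle only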; settings: S. cerevisiae sgs1 mgt1 strain, at 50.0 µM, hits give high values
How it was run: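 Percent growth inhibition was derived by comparing compound-exposed mutant yeast with vehicle-exposed cultures. The strain carries alterations in DNA damage repair.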

[4] = NCI Yeast Anticancer Drug Screen. Data for the cln2 rad14 strain (AID 165);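 also: 0% = growth equal to vehicle treated cultures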; settings: S. cerevisiae cln2 rad14 strain, at 50.0 µM, hits give high values
How it was run: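 Strain: cln2 rad14 yeast, altered in cell cycle control and DNA damage repair. Read-out: growth inhibition vs vehicle.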

[5] = NCI Yeast Anticancer Drug Screen. Data for the bub3 strain (AID 167); settings: S. cerevisiae bub3 mutant strain, at 50.0 µM, hits give high values
How it was run: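 Steps: expose the mutant yeast strain to compound; grow alongside vehicle-treated cultures; measure growth; express inhibition against the vehicle cultures.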

[6] = NCI Yeast Anticancer Drug Screen. Data for the mlh1 rad18 strain (AID 175); settings: S. cerevisiae mlh1 rad18 strain growth inhibition; at 50.0 µM; hits give high values
How it was run: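 A repair-deficient yeast strain is exposed to test compound, and growth is scored relative to vehicle-treated controls.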

Measured: growth inhibition

COC1=CC(=O)OC(c2ccccc2)(c2ccccc2)C1
inactive: [1] -3.6% | [2] -15.1% | [3] 8.8% | [4] 13% | [5] 13.6% | [6] -3.65%

C=Cc1c(C)c2cc3[nH]c(cc4nc(cc5nc(cc1[nH]2)C(C)=C5CCC(=O)OC)C(CCC(=O)OC)=C4C)c(C)c3C=C
inactive: [1] 8.1% | [2] 6.45% | [3] 10.3% | [4] 13.1% | [5] -1.05% | [6] -5.85%

CSc1ccc2c(c1)Cc1cc(N)ccc1-2
inactive: [1] 3.9% | [2] 10.6% | [3] 12.1% | [4] 3.4% | [5] -26.7% | [6] 10.8%

O=C(O)C1c2ccccc2C(C(=O)O)c2ccccc21 (stereo unspecified)
inactive: [1] -6.4% | [2] -2.25% | [3] -4% | [4] 19.9% | [5] 13% | [6] 31.8%

CCOC(=O)C1=C(C)N(C2OC(COC(=O)c3ccccc3)C(OC(=O)c3ccccc3)C2OC(=O)c2ccccc2)C(=S)NC1c1ccccc1 (stereo unspecified)
inactive: [1] -0.8% | [2] -27.1% | [3] 10.6% | [4] -2.6% | [5] -4.85% | [6] -6.05%

O=C(N/N=C/c1ccc(Cl)cc1)C(c1ccccc1)N1CCCCC1 (stereo unspecified)
inactive: [1] 4.7% | [2] -2.65% | [3] -0.2% | [4] 4.6% | [5] 8.55% | [6] 13.7%

COC(=O)C(=O)C(C(=O)C(=O)Nc1cc([N+](=O)[O-])ccc1[N+](=O)[O-])c1nc2ccc(C(=O)c3ccccc3)cc2[nH]c1=O (stereo unspecified)
inactive: [1] 29.7% | [2] 15.8% | [3] 4.1% | [4] -16.1% | [5] 40.6% | [6] 18.9%

Cc1ccc(NC(=O)OCC(F)(F)C(F)(F)C(F)(F)F)c(NC(=O)OCC(F)(F)C(F)(F)C(F)(F)F)c1
inactive: [1] -9.15% | [2] -12.1% | [3] -8.6% | [4] -33.6% | [5] -4.05% | [6] 12.8%

CC(C)(C)C(c1ccccc1)[N+](C)(C)C (stereo unspecified)
inactive: [1] -22.2% | [2] -2% | [3] -2.05% | [4] 18.9% | [5] 15.2% | [6] 29.9%

C#CCOCC12C=CC(O1)C1C(=O)OCC12 (stereo unspecified)
inactive: [1] -9.45% | [2] 9.65% | [3] -12.8% | [4] 18.9% | [5] 21% | [6] 41.9%

O=NN(CCCl)C(=O)NC1CCC(O)CC1 (stereo unspecified)
inactive: [1] -16.9% | [2] -10.8% | [3] -24% | [4] 13.2% | [5] -4.2% | [6] -4.2%

CC1CCC(CC(N)=O)C1(C)C (stereo unspecified)
inactive: [1] 11.8% | [2] -7.15% | [3] 2.75% | [4] -22.2% | [5] 2.85% | [6] 0.35%

CCOC(=O)CNCc1cccc(Cl)c1
inactive: [1] 5.15% | [2] 28.4% | [3] 15.4% | [4] -0.8% | [5] 28.1% | [6] 24.2%

CO/N=C\c1cc[n+](C)cc1
inactive: [1] 11.7% | [2] 24.6% | [3] 18.9% | [4] 30.7% | [5] 55% | [6] 19.2%

CC(C)(c1ccc([N+](=O)[O-])cc1)[N+](=O)[O-]
inactive: [1] 11.1% | [2] 10.3% | [3] 1.6% | [4] -7.4% | [5] -11.8% | [6] -4.55%

COc1ccc(CC2COC(=O)C2Cc2ccc(OC)c(OC)c2)cc1OC (stereo unspecified)
inactive: [1] 6.35% | [2] 5.95% | [3] -17.6% | [4] -11.6% | [5] 8.1% | [6] 12.8%

NC(=S)Cc1ccccn1
inactive: [1] -1.45% | [2] 15.5% | [3] 9.25% | [4] -19.1% | [5] -4.45% | [6] 6.55%

Cc1cc(C)cc(C(=O)N=C(c2ccncc2)c2nc(-c3ccccc3)oc2O)c1
inactive: [1] -3.3% | [2] 13.9% | [3] -16.6% | [4] -12.4% | [5] 3.15% | [6] -1.3%

Cc1cc(Cl)ccc1NC(=O)C1C(=O)N(c2ccc(Cl)cc2C)C(=O)/C1=N\NC(N)=O (stereo unspecified)
inactive: [1] 7.65% | [2] -24.4% | [3] 14.4% | [4] 6.1% | [5] -6.45% | [6] 5.7%

CC(=O)Oc1cccc2c1ccc1nonc12
inactive: [1] 1.75% | [2] 0.35% | [3] -2.2% | [4] -49.8% | [5] -11.4% | [6] -3%

CC12CC3CC(C)(C1)CC(N=[N+]=[N-])(C3)C2
inactive: [1] -27.4% | [2] -9.6% | [3] -12.1% | [4] 6.15% | [5] -0.8% | [6] -29.5%

O=C(C[n+]1cccc2cccc(O)c21)c1ccc2ccccc2c1
inactive: [1] 6.6% | [2] 7.6% | [3] 18.8% | [4] 26.6% | [5] 1.15% | [6] 2.7%

CSC(=N\N=C(/C)c1ccc(Br)cc1)/N=C/N(C)C
inactive: [1] 46.2% | [2] 23.2% | [3] 55.5% | [4] 19% | [5] 28.1% | [6] 31.7%

CCOC(=O)CCC1(CCC(=O)OCC)CCCCCCCCC(CCC(=O)OCC)(CCC(=O)OCC)C(=O)C1=O
inactive: [1] 12.9% | [2] 12.3% | [3] -14.7% | [4] 38% | [5] -4.7% | [6] -1.3%

CC/C(C)=N/NS(=O)(=O)c1ccc(C)cc1
inactive: [1] 43.9% | [2] 13.2% | [3] 2.3% | [4] 16% | [5] 1.15% | [6] 42.5%

N#CCCN(CCC#N)c1ccc(/C=C2\N=C(c3cc([N+](=O)[O-])ccc3Cl)N(NC(=O)CC(=O)Nc3ccccc3Cl)C2=O)cc1
inactive: [1] -31% | [2] -28.1% | [3] -13.8% | [4] 2.5% | [5] 1.65% | [6] -18.3%

C/C=C1\CN2CCc3c([nH]c4ccccc34)C2CC1CC(=O)N(C)C (stereo unspecified)
inactive: [1] 0.9% | [2] -7.75% | [3] -20.6% | [4] -1% | [5] 1.6% | [6] -5.95%

CCSC1(SCC)C2(CCCCC2)C(=O)C12CCCCC2
inactive: [1] -5.55% | [2] 17.1% | [3] 9.1% | [4] -12.1% | [5] 13.1%
active: [6] 78.1%

CCCCOCC(=O)NC1CCCCC1
inactive: [1] 29.9% | [2] -30.4% | [3] -39.4% | [4] -10.2% | [5] -24.1% | [6] 33.6%

CN(C)CCCOCCn1c2c(c3ccccc31)CCCC2
inactive: [1] 19.2% | [2] -1.2% | [3] 12.9% | [4] -2.95% | [5] 15.8% | [6] -89.5%

CNC(=O)Nc1ccc(OC)cc1OC
inactive: [1] 3% | [2] -6.2% | [3] -8.35% | [4] -66.5% | [5] 3.2% | [6] -18.6%

C/C(Nc1ccc(F)cc1)=C1/CCOC1=O
inactive: [1] 9.8% | [2] -17.9% | [3] -1.5% | [4] -43.5% | [5] 13.8% | [6] -11.5%

CCC(CC)C(O)(C(=O)O)C(CC)CC
inactive: [1] 14.1% | [2] 13.7% | [3] 3.95% | [4] 3.3% | [5] 8.5% | [6] 32.8%

O=S1(=O)OCCOS(=O)(=O)C1S(=O)(=O)c1ccc2ccccc2c1
inactive: [1] 50.5% | [2] -6.15% | [3] 9.3% | [4] 34.8% | [5] 1.4% | [6] 11.8%

O=C(/C=C/c1ccncc1)c1ccccc1
inactive: [1] 0.4% | [2] -9.3% | [3] -1.85% | [4] 11.9% | [5] -12.9% | [6] 1.75%

N#Cc1cccc(N2C(=O)c3c(c(-c4ccccc4)c(-c4ccc(Sc5ccc(-c6c(-c7ccccc7)c7c(c(-c8ccccc8)c6-c6ccccc6)C(=O)N(c6cccc(C#N)c6)C7=O)cc5)cc4)c(-c4ccccc4)c3-c3ccccc3)C2=O)c1
inactive: [1] -48.6% | [2] -44.2% | [3] -41% | [4] -14.8% | [5] -68.8% | [6] -60.8%

CC1CCC(C(C)C)C(OS(=O)(=O)c2ccccc2)C1 (stereo unspecified)
inactive: [1] 0.1% | [2] -26.7% | [3] -10.4% | [4] 17.3% | [5] 11.6% | [6] 1.8%

CCc1nc(N)nc(N)c1-c1ccc(OC)c(N)c1
inactive: [1] 22.4% | [2] 28.1% | [3] 22.6% | [4] 35.7% | [5] 13.6% | [6] 43.4%

C(/C=N/NC1=NCCCCN1)=N\NC1=NCCCCN1
inactive: [1] -6.7% | [2] -13% | [3] -9.05% | [4] 4.5% | [5] -13.6% | [6] -11.2%

NC(=O)C(CC(=O)O)NC(=O)c1ccccc1 (stereo unspecified)
inactive: [1] 8.05% | [2] 1.15% | [3] 3.45% | [4] -35% | [5] -10.7% | [6] 10.1%

CC(=O)OCC1OC(OC(C)=O)C(NC(=O)C[NH-])C(OC(C)=O)C1OC(C)=O.CC(=O)OCC1OC(OC(C)=O)C(NC(=O)C[NH-])C(OC(C)=O)C1OC(C)=O.[Cl][Pt+2][Cl] (stereo unspecified)
inactive: [1] -2.75% | [2] -19.4% | [3] -5.85% | [4] -42.9% | [5] 1.7% | [6] 21.9%
